Measurements from PubChem BioAssay (Tox21).
Records with an inconclusive call do not appear. Entries that show only a call come without a potency. Active and inactive are the calls of the source. Unless noted, calls come from the whole dose curve.

Key:
[1] = Nuclear factor erythroid 2-related factor 2/antioxidant responsive element (Nrf2/ARE) small molecule agonists: qHTS cell viability counter screen in human keratinocytes (AID 1919968; active = well fitted curve in the direction sought with a large enough effect in the repeat runs; an effect the other way counts as inactive or inconclusive; note: nearly all actives have a fitted effect of over 55% in size)
Summary of the method: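 In human HaCaT keratinocytes stably expressing an ARE-driven luciferase, compound exposure lasted 23 h at 37 C under 5% CO2. Viable cells are quantified with a protease-based fluorogenic reagent (CellTiter-Fluor) read 1 h after addition.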

[2] = Nuclear factor erythroid 2-related factor 2/antioxidant responsive element (Nrf2/ARE) small molecule agonists: luciferase reporter gene qHTS assay in human keratinocytes (AID 1919969); note: nearly all actives have a fitted effect of over 35% in size; note: potency is the fitted concentration of half-maximal effect
[3] = molecular target: Gonadotropin-releasing hormone receptor (Homo sapiens) (UniProt P30968); experiment: Human gonadotropin-releasing hormone receptor (GnRHR) small molecule agonists, calcium flux assay in GnRHR-HEK293 cells (AID 1920063); note: nearly all actives have a fitted effect of over 35% in size
Summary of the method: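 Intracellular calcium rise is the read-out: engineered human GnRHR HEK293 cells, dye-loaded, are exposed to DMSO-dissolved compounds and fluorescence at Ex/Em 480/540 is tracked for 3 min.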

[4] = molecular target: KiSS-1 receptor (Homo sapiens) (UniProt Q969F8); experiment: Human kisspeptin (KISS1R) small molecule agonists, calcium flux assay in KISS1R-HEK293 cells (AID 1920064; active = well fitted curve in the direction sought with a large enough effect in the repeat runs; an effect the other way counts as inactive or inconclusive)
Summary of the method: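 Concentration-response testing used 15 concentrations in triplicate on human KISS1R-expressing HEK293 cells. Calcium-dependent fluorescence (Ex/Em 480/540) was followed kinetically for 3 min after compound transfer.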

[5] = G protein-coupled receptor (GPCR) small molecule agonists, calcium flux assay: HEK293 wild type cell line counter screen (AID 1920065)
Summary of the method: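 Fluorescence intensity signals activation. After overnight (18 h) culture and a 1 h calcium dye load at 37 C, compounds are added by pin tool and the plate read at 480/540 nm for 3 min in 1 s steps.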

[6] = p53 small molecule agonists, cell-based qHTS assay with human liver microsomes: qHTS cell viability counter screen (AID 1963579); note: nearly all actives have a fitted effect of over 45% in size
Summary of the method: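 p53RE-bla cells (4,000/well) were pre-incubated 5 h at 37 C, then given compounds in DMSO plus human liver microsomes (0.5 mg/mL final) and NADPH (0.5 mg/mL final) for 16 h at 37 C. Viability was read by CellTiter-Glo luminescence.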

[7] = p53 small molecule agonists, cell-based qHTS assay with rat liver microsomes: qHTS cell viability counter screen (AID 1963580); note: nearly all actives have a fitted effect of over 45% in size
Summary of the method: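 Counter screen for cytotoxicity under metabolic activation: rat liver microsomes and NADPH, 0.5 mg/mL final each, added with compounds to p53RE-bla HCT-116 cells; 16 h at 37 C, then ATP luminescence read.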

[8] = p53 small molecule agonists, cell-based qHTS assay: qHTS cell viability counter screen (AID 1963581); note: nearly all actives have a fitted effect of over 45% in size
Summary of the method: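 Luminescence from CellTiter-Glo, reflecting ATP content, serves as the cytotoxicity measure; it is taken after the 2 h reporter substrate step in HCT-116 p53RE-bla cells dosed for 16 h at 37 C.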

[9] = molecular target: 5-hydroxytryptamine receptor 2A (Homo sapiens) (UniProt P28223); experiment: 5-hydroxytryptamine receptor 2A (HTR2A) small molecule antagonists, cell-based qHTS assay (AID 1963586); note: nearly all actives have a fitted effect of over 45% in size
Summary of the method: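 CHO cells stably expressing human HTR2A were plated for 18 h at 37 C, then loaded with calcium dye for 1 h. Compounds were preincubated 5 min at room temperature before DOI (4 nM solution) was added. Kinetic fluorescence was read for 3 min.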

[10] = molecular target: 5-hydroxytryptamine receptor 2A (Homo sapiens) (UniProt P28223); experiment: 5-hydroxytryptamine receptor 2A (HTR2A) small molecule agonists, cell-based qHTS assay (AID 1963587); note: nearly all actives have a fitted effect of over 30% in size
Summary of the method: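 HTR2A-CHO cells, plated 18 h at 37 C/5% CO2, dye-loaded 1 h at 37 C; compounds in DMSO added by pin tool (agonist mode). Intracellular calcium flux read as kinetic fluorescence on FDSS over 2 min at 1 s intervals.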

[11] = molecular target: Muscarinic acetylcholine receptor M1 (Homo sapiens) (UniProt P11229); experiment: Cholinergic receptor muscarinic 1 (CHRM1) small molecule agonists, cell-based qHTS assay (AID 1963589); note: nearly all actives have a fitted effect of over 35% in size
Summary of the method: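 Fluorescent calcium dye reports M1 activation in stably transfected CHO cells. Compounds, 15 concentrations, added after 1 h dye loading at 37 C; kinetic reading at 1 sec intervals.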

[12] = cAMP Responsive Elements (CRE) small molecule agonists, cell-based qHTS assay (AID 1963590)
Summary of the method: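 Compound exposure lasted 3 h at 37 C/5% CO2 in CRE-bla HEK 293T cells grown in assay medium with 10% dialyzed FBS and 25 mM HEPES. Reporter signal came from LiveBLAzer B/G FRET substrate, 2 h, room temperature.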

[13] = molecular target: Beta-2 adrenergic receptor (Homo sapiens) (UniProt P07550); experiment: Adrenergic beta2 receptor (ADRB2) small molecule antagonists, cell-based qHTS assay (AID 1963592); note: series mostly up to about 92 µM; nearly all actives have a fitted effect of over 50% in size
Summary of the method: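 Assay format: CHO-ADRB2 cells, 18-20hr seeding at 37C/5% CO2, then compound plus 1nM isoproterenol agonist mix for 0.5hr RT. Homogeneous time-resolved fluorescence cAMP detection after 1hr, expressed as 665/615 nm ratio.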

[14] = molecular target: Beta-2 adrenergic receptor (Homo sapiens) (UniProt P07550); experiment: Adrenergic beta2 receptor (ADRB2) small molecule agonists, cell-based qHTS assay (AID 1963593);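 note: CHO cells stably overexpressing human ADRB2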
Summary of the method: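 CHO cells stably over-expressing ADRB2 were plated overnight at 37C, then dosed with compounds plus a stimulation mix containing 100uM IBMX and 25uM Ro-20-1724 for 0.5hr at room temperature. cAMP was measured by HTRF competition, 1hr.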

[15] = molecular target: D(2) dopamine receptor (Homo sapiens) (UniProt P14416); experiment: Dopamine D2 receptor (DRD2) small molecule agonists, cell-based qHTS assay (AID 1963594); note: nearly all actives have a fitted effect of over 35% in size
Summary of the method: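 HEK293 cells stably expressing DRD2 were cultured 24 h at 37 C, then given Ro20-1724 (0.1 mM final) and compounds for 10 min at room temperature. NKH477 (200nM) was then added for 30 min. cAMP was read by HTRF.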

[16] = molecular target: Muscarinic acetylcholine receptor M1 (Homo sapiens) (UniProt P11229); experiment: Cholinergic receptor muscarinic 1 (CHRM1) small molecule antagonists, cell-based qHTS assay (AID 1963588); note: nearly all actives have a fitted effect of over 40% in size
Summary of the method: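 Compounds were tested at 15 concentrations in three independent runs. Dye-loaded CHRM1-CHO cells were exposed 5 min at room temperature before stimulation by acetylcholine added at 50nM. Intracellular calcium was read kinetically on FDSS for 3 min.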

[17] = cAMP Responsive Elements (CRE) small molecule antagonists, cell-based qHTS assay (AID 1963591; active = well fitted inhibition curve with a large enough effect in the signal ratio in the repeat runs, not every such curve was filed as active; the % refers to the signal ratio)
Summary of the method: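 Stimulation used NKH477 at a final 0.25 uM for 3 h in compound-treated CRE-bla HEK293T cells, seeded 18 h beforehand. Reporter activity was measured with LiveBLAzer B/G FRET substrate after 2 h at room temperature.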

[18] = molecular target: D(2) dopamine receptor (Homo sapiens) (UniProt P14416); experiment: Dopamine D2 receptor (DRD2) small molecule antagonists, cell-based qHTS assay (AID 1963595; active = well fitted inhibition curve with a large enough effect in the signal ratio in the repeat runs, with a control signal flat; the % refers to the signal ratio)
Summary of the method: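 Human DRD2 antagonist qHTS measuring cAMP by HTRF. The cells are exposed to compound for 10 min, then to NKH477 (200 nM) and quinpirole (12 nM) for 30 min at RT, with Ro20-1724 (0.1 mM) present throughout.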

Sequence of KiSS-1 receptor (Homo sapiens) (Q969F8 whole entry, looked up): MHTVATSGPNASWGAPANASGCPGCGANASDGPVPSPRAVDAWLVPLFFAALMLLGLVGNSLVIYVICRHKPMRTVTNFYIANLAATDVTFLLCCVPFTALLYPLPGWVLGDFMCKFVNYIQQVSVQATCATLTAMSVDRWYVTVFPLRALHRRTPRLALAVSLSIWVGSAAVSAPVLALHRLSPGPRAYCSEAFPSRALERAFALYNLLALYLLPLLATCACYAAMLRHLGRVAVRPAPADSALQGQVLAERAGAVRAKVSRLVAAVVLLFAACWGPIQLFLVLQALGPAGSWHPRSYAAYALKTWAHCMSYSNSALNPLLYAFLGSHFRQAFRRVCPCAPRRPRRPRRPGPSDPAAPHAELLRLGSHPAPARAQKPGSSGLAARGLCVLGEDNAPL
Sequence of 5-hydroxytryptamine receptor 2A (Homo sapiens) (P28223 whole entry, looked up): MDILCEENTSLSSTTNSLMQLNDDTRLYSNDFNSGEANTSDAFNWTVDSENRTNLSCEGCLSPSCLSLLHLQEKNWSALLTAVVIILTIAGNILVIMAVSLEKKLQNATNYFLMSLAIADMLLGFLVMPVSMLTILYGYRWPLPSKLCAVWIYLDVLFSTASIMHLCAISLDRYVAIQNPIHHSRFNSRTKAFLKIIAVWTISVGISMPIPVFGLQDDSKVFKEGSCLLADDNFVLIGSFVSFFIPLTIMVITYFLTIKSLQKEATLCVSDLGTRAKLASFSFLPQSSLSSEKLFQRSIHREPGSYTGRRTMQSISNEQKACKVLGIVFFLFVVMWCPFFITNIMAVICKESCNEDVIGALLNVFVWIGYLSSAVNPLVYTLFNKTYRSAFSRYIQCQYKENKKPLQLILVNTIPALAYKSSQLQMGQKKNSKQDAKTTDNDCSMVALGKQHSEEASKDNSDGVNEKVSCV
Sequence of D(2) dopamine receptor (Homo sapiens) (P14416 whole entry, looked up): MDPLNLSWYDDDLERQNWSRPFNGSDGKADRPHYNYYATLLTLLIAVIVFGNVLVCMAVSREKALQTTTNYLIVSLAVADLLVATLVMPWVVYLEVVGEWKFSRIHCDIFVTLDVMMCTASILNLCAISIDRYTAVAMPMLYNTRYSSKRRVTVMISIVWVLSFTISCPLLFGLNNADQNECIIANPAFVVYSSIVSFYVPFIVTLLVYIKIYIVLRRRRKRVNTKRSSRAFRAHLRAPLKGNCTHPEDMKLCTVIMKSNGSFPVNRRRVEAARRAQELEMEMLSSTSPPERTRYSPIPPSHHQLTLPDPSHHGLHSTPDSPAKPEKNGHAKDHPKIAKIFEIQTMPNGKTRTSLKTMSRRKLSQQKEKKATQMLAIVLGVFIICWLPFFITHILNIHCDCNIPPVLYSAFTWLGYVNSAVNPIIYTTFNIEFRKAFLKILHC
Sequence of Gonadotropin-releasing hormone receptor (Homo sapiens) (P30968 whole entry, looked up): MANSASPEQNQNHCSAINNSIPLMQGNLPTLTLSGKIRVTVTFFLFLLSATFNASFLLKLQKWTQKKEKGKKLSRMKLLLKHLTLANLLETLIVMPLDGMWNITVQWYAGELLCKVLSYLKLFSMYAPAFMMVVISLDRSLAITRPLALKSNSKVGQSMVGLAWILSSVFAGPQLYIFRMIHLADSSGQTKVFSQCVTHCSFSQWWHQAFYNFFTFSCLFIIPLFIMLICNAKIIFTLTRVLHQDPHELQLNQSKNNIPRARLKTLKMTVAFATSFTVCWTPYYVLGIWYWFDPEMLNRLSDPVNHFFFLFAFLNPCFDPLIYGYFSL
Sequence of Muscarinic acetylcholine receptor M1 (Homo sapiens) (P11229 whole entry, looked up): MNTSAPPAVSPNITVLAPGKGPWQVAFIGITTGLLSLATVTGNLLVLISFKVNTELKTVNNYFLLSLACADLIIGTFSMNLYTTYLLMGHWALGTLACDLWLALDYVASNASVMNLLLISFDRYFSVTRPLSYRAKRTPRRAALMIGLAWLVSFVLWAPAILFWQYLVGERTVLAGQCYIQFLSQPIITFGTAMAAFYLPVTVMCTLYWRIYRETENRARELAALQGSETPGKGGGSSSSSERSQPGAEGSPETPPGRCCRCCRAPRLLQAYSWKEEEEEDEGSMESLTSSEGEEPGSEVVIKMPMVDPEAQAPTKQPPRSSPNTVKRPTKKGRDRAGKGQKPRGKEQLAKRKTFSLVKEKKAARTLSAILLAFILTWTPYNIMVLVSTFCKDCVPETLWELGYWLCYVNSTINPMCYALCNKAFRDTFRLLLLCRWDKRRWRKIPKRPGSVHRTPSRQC
Sequence of Beta-2 adrenergic receptor (Homo sapiens) (P07550 whole entry, looked up): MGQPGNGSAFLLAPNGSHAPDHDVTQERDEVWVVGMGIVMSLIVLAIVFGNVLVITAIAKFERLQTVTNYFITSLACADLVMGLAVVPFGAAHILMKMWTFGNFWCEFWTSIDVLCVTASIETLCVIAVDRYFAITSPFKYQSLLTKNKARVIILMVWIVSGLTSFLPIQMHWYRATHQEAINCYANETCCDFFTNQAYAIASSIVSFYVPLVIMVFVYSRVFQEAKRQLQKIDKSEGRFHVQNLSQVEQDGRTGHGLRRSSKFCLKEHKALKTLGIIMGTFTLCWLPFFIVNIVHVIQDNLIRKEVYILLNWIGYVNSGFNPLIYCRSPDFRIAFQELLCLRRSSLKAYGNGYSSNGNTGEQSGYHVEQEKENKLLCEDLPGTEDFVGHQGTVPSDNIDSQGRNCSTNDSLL

Row | Compound | Potency [1] | Potency [2] | Potency [3] | Potency [4] | Potency [5] | Potency [6] | Potency [7] | Potency [8] | Potency [9] | Potency [10] | Potency [11] | Potency [12] | Potency [13] | Potency [14] | Potency [15] | Potency [16] | Potency [17] | Potency [18]
1 | NNC(=O)CCCCC(=O)NN | inactive | inactive | inactive | inactive | inactive | inactive | inactive | inactive | inactive | inactive | inactive | inactive | inactive | inactive | inactive | – | – | –
2 | Clc1nc2ccccc2nc1Cl | inactive | 55.1 µM (active) | inactive | inactive | inactive | inactive | inactive | inactive | inactive | – | inactive | inactive | inactive | – | inactive | inactive | inactive | inactive
3 | CC(CO)(CO)[N+](=O)[O-] | inactive | inactive | inactive | inactive | inactive | inactive | inactive | inactive | – | inactive | inactive | inactive | inactive | inactive | inactive | inactive | inactive | –
4 | O=C1CCCCCCCCCCCC(=O)OCCO1 | inactive | inactive | inactive | inactive | inactive | inactive | inactive | inactive | inactive | – | inactive | – | – | inactive | inactive | inactive | – | inactive
5 | CCCNCCC | inactive | inactive | inactive | inactive | inactive | inactive | inactive | inactive | inactive | inactive | inactive | – | inactive | – | inactive | – | inactive | inactive
6 | COc1cc(N)ccc1C | inactive | inactive | inactive | inactive | inactive | inactive | inactive | inactive | inactive | – | inactive | – | inactive | inactive | inactive | inactive | inactive | inactive
7 | C/C=C1/C(=O)C[C@H]2[C@@H]3CCC4=CC(=O)CC[C@]4(C)[C@H]3CC[C@]12C | inactive | 68.4 µM (active) | inactive | inactive | inactive | inactive | inactive | inactive | inactive | inactive | inactive | – | inactive | – | inactive | – | – | inactive
8 | Cc1ccc2ccc3cccc4ccc1c2c34 | inactive | inactive | inactive | inactive | inactive | inactive | inactive | inactive | inactive | – | inactive | – | inactive | – | inactive | inactive | – | –
9 | COc1cc2c(cc1OC)[C@@H]1CC(=O)[C@@H](CC(C)C)CN1CC2 | inactive | inactive | inactive | inactive | inactive | inactive | inactive | inactive | inactive | – | inactive | inactive | – | inactive | inactive | inactive | – | inactive
